3CLpro inhibitor: SARS-CoV 3CLpro protease inhibition. P0C6X7. recombinant SARS-CoV 3CLpro, quenched FRET peptide cleavage. inhibition, % at 6 µM. actives 0.14% (n = 290,000); in the data active means inhibition above about 12%
MazEF act: MazEF (E. coli) toxin RNase activation | P0AE70 | FAM/BHQ RNA-DNA oligo cleavage fluorescence, 5 h | activation, % at 20 µM | actives 0.32% (n = 350,000) | AID 504720; in the data active means activation above about 50%
Target sequence (P0AE70 whole entry, looked up): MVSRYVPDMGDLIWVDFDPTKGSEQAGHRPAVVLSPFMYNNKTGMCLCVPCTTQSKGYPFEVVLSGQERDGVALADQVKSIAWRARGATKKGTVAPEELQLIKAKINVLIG
BH1578 lux ind: inducers of Vibrio cholerae quorum light production without autoinducers. V. cholerae BH1578 lux reporter, luminescence, 6 h. activation, % at 18.7 µM. actives 0.16% (n = 350,000); in the data active means activation mostly above about 9.7%, no sharp cut-off; inconclusive means no clear call, values can overlap the other calls; inactive means mostly below about 3.7%
DUSP3 inh: inhibitors of human VHR1 phosphatase (DUSP3) | P51452 | recombinant VHR phosphatase, pNPP absorbance | inhibition, % at 13.3 µM | actives 0.52% (n = 290,000) | AID 1654; in the data active means inhibition above about 50%
Target sequence (P51452 whole entry, looked up): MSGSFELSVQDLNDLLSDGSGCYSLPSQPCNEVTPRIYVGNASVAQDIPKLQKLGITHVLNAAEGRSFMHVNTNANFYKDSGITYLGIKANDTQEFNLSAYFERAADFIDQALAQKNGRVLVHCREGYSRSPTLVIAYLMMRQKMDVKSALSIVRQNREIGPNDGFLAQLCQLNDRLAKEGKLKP
BJeLR viability: kills HRASV12-expressing BJeLR cells | BJeLR (HRASV12) viability, CellTiter-Glo ATP luminescence, 48 h | inhibition, % (concentration not given with the values) | actives 0.17% (n = 300,000) | AID 1554; in the data active means inhibition above about 50%; inconclusive means no clear call, values can overlap the other calls
PfHsp40 rescue: rescue of PfHsp40-mediated yeast toxicity; S. cerevisiae expressing PfHsp40, growth rescue, ATP luminescence; growth rescue, % at 12.5 µM; actives 0.68% (n = 340,000); AID 504582; in the data active means growth rescue above about 28%, passing the limit was not always enough; inconclusive means no clear call, values can overlap the other calls;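 further: yeast W303a lacking pdr1 and pdr3 grown in galactose medium; growth measured after three days at 30 °C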
Numbers stand for hits; 0 = inactive; ? = inconclusive; - = not tested or not shown; + = active, no number. Compounds with a hit are over-represented: about 1.7% of the library has one in this group of screens.

SMILES	3CLpro inhibitor	MazEF act	BH1578 lux ind	DUSP3 inh	BJeLR viability	PfHsp40 rescue
CCS(=O)(=O)N1CCN=C1SCc1ccc(F)cc1	0	0	0	0	0	0
CCOc1ccccc1Nc1nc(-c2sc(NC(=O)c3ccc([N+](=O)[O-])cc3)nc2C)cs1	0	-	-	0	78	-
N#C/C(C(=O)Oc1ccccc1)=C1\C=Cc2ccccc2N1	0	50.3	0	0	0	0
CN(C)C(=O)c1c(NC(=O)c2ccccc2)sc2c1CCC2	0	0	0	0	0	0
CC(C)c1ccc2c(c1)C1(NN=C(c3ccccc3)S1)C(=O)N2 (configuration not stated)	0	0	0	0	0	41.3
Cc1ccc(C(=O)N2CCN(c3ccc([N+](=O)[O-])cc3-n3cccc3)CC2)cc1	0	0	0	0	0	0
CC1(C)C[C@H](O)[C@@]23C[C@@H](OC2=O)[C@]2(C)C(=CCC4[C@@]5(C)CC[C@H](O)C(C)(C)C5CC[C@]42C)[C@@H]3C1 (some centres not stated)	-	0	-	-	0	-
Cc1ccc(Cn2cccc(-c3nc4ccccc4s3)c2=O)cc1	0	74	0	0	0	0
Cc1ccccc1NC(=O)C1c2cccc[n+]2CC(=O)N1c1c(C)cccc1C (configuration not stated)	0	63	0	0	0	0
Cc1cccc(C(=O)O/N=C(\N)Cc2cccc3ccccc23)c1	0	0	0	0	0	300.2
Cc1ccc(CNc2nc3ccc(C)cc3n3cnnc23)cc1	0	0	-	0	0	0
Cc1ccsc1/C=C1/SC(N2CCOCC2)=NC1=O	0	-	-	0	0	-
O/N=C(\c1ccc(Cl)cc1Cl)c1ncc(C(F)(F)F)cc1Cl	0	0	0	0	0	380
COc1ccc(S(=O)(=O)N2c3cc(Cl)ccc3Oc3nc4ccccc4nc32)cc1	0	0	0	0	74.2	0
CN1C(=O)C(=Cc2c(OCc3cnc(Cl)s3)ccc3ccccc23)C(=O)N(C)C1=O	0	0	0	0	0	125
O=c1c2cc(Br)ccc2nc(-c2ccc(Cl)cc2)n1O	0	0	0	52	0	0
CC(=O)c1c(C)oc2c1cc(NS(=O)(=O)c1ccc(C(=O)O)cc1)c1ccccc12	0	79	0	0	0	0
Cc1ccc(N2CC(O)Cn3c2nc2c3c(=O)[nH]c(=O)n2C)cc1 (configuration not stated)	0	0	0	0	0	0
C/C(=N\NC(=O)c1cc(-c2cccnc2)nc2ccccc12)c1ccc(O)cc1O	0	0	0	0	0	78
Cc1n[nH]c(C)c1S(=O)(=O)N1CCN(S(=O)(=O)c2ccccc2C#N)CC1	-	0	0	-	-	0
O=C(CSc1nnc(-c2ccccc2F)o1)Nc1ccc(N2CCOCC2)cc1	-	0	0	-	-	0
Cc1ccc(C(=O)OCc2cc3ccccc3[nH]c2=O)cc1	0	0	0	0	0	0
NC(=O)COC(=O)C1CSC2(c3ccc(F)cc3)CCC(=O)N12 (configuration not stated)	0	0	0	0	0	0
CCc1ccc(C(C(=O)NC2CCCCC2)N(C(=O)c2ccccn2)c2cccnc2)cc1 (configuration not stated)	0	-	-	0	0	-
C=CCn1c(NC(=O)c2ccc(C)cc2)nc2ccccc21	0	0	0	54	0	0
SMILES	3CLpro inhibitor	MazEF act	BH1578 lux ind	DUSP3 inh	BJeLR viability	PfHsp40 rescue
COc1ccc(CN(C)c2ncnc(N)n2)cc1	0	0	17	0	0	0
CCOCc1cc(CN2CCC(CCC(=O)NC3CC3)CC2)ccc1OC	0	0	0	0	0	0
COc1ccc(C(=O)Nn2c(C)nc3ccccc3c2=O)cc1Br	0	0	0	0	0	0
CCOC(=O)c1sc(NC(=O)c2ccc(S(=O)(=O)N3CCCCC3)cc2)nc1-c1ccccc1	0	0	0	0	0	0
Cc1cc(SCC(=O)c2cccs2)nc2c(C)cccc12	0	0	0	0	0	0
c1ccc(-c2noc(-c3ccc4c(c3)OCO4)n2)nc1	0	0	0	0	92	0
O=S(=O)(Nc1nnc(C2CC2)s1)c1ccccc1	0	0	0	0	0	0
CC(C)c1ccc2[nH]c3nc(SCC(=O)NC4CC4)nnc3c2c1	0	0	0	0	0	0
CC1CCc2c(sc3nc(C4CC4)nc(N4CCN(C(=O)c5ccco5)CC4)c23)C1 (configuration not stated)	0	0	0	-	0	160.7
CCc1cc(C(=O)N2CCCC(C(=O)c3cccc(OC(C)C)c3)C2)n(C)n1 (configuration not stated)	0	0	0	0	0	0
CC(=O)n1cc(/C=C2/N=C(c3ccccc3)OC2=O)c2ccccc21	0	148.7	0	0	0	0
Cc1ccccc1-c1ccc(/C=C2/SC(N3CCOCC3)=NC2=O)o1	0	151	0	0	0	0
CCn1nc(NC(=O)C(C)C)c2cc3cccc(C)c3nc21	0	0	0	56.0	0	0
CCOC(=O)C1=C(C)N(CCCCCC(=O)O)C(=O)NC1c1cccc([N+](=O)[O-])c1 (configuration not stated)	0	0	0	0	0	0
Cc1ccc(C(=O)NNC(=O)CSc2nnc3c(n2)[nH]c2ccc(F)cc23)cc1	0	0	-	56.7	0	0
Cc1cc(C)cc(N(C(=O)c2csnn2)C(C(=O)NC2CCCCC2)c2cccnc2)c1 (configuration not stated)	0	0	0	53	0	0
CCOc1ccc(C(=O)/C=C/Nc2ccc(S(=O)(=O)Nc3cc(C)nc(C)n3)cc2)cc1	0	0	-	50	0	-
COc1ccc(-n2c(SCC(=O)Nc3cc(C)on3)nc3c(c2=O)SCC3)cc1OC	0	0	0	57	0	0
O=[N+]([O-])c1nn(-c2ccccc2)[n+]([O-])c1N1CCN(c2ccccc2F)CC1	0	144	0	0	0	0
O=C(c1ccc(Cl)cc1Cl)c1ncc(C(F)(F)F)cc1Cl	0	0	0	0	0	0
COc1cccc(-c2nc(CS(=O)(=O)CC(=O)NCCCN3CC(C)CC(C)C3)c(C)o2)c1 (configuration not stated)	0	0	0	0	0	0
CCOc1cccc(CNCCc2c(C)[nH]c3ccc(OC(F)(F)F)cc23)c1O	0	52	0	0	0	0
CCOC(=O)C1CCN(c2c(Nc3ccc4c(c3)OCCO4)c(=O)c2=O)CC1	0	0	0	0	0	0
O=C(N/N=C/C=C/c1ccccc1)c1cccc(Br)c1	0	53.5	0	0	0	?
Cc1ccc([C@H]2C[C@@H](n3cc(COC(=O)c4ccccc4)nn3)[C@H](O)CN2C(=O)c2cccs2)cc1	-	0	0	-	-	-
O=C(NCc1ccccc1Cl)C1CCN(S(=O)(=O)N2CCCCCC2)CC1	0	0	0	54	0	0
COc1ccc(-c2sc3ccccc3c2/C=C/c2ccncc2)cc1	-	0	0	-	-	75
Nc1c(Cl)ncnc1NCc1ccccc1	0	0	0	0	0	0
Oc1ccccc1N=N/C(=N/Nc1ccccc1O)c1ccccc1	-	0	0	-	0	0
